Assay outcomes from PubChem BioAssay.
ALDH1A1 block – ALDH1A1 (human) enzyme inhibition; hit rate 7.3% among 220,000; P00352; Purified ALDH1A1, NADH fluorescence, propionaldehyde substrate; AID 1030; Potency, µM (highest dose often 75.3 µM), inactives show top-dose activity, negative = inhibition, hits mostly inhibitors;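 further: potency means the concentration at half of the fitted maximal effect; plate controls were no enzyme wells and a reference inhibitor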
HPGD inh – HPGD (human) dehydrogenase inhibition | Potency, µM, inactives show top-dose activity change, negative = inhibition, actives largely listed as inhibitors | P15428 | hit rate 4.3% among 150,000 | purified HPGD, NADH fluorescence kinetic, PGE2 substrate; further: potency means the concentration at half of the fitted maximal effect
Target sequence (P15428 whole entry, looked up): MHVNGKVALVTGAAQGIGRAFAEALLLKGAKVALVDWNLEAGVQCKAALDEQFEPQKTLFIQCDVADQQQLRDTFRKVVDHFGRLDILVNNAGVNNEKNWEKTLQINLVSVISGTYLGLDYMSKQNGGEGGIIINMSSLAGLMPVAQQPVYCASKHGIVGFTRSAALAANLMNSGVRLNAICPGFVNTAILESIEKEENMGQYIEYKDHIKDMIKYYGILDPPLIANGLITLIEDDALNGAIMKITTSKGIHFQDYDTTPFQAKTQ
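20 nM HPGD preincubated 15 min at room temperature with compound in 50 mM Tris-HCl pH 8, 0.01% Tween 20. Started with 1 mM NAD+ and 30 uM prostaglandin E2; NADH fluorescence (360/450 nm) read 5 times over 30-s intervals, last minus first.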
PNC assembly inh – inhibitors of perinucleolar compartment assembly | activity change (PNC), negative = inhibition, % at 10 µM | hit rate 3.1% among 140,000 | PC3M PTB-GFP, PNC prevalence imaging, 16 h; stronger effect = lower value;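 active means readout at or below -70, meaning at least 70% loss of cells showing the perinucleolar compartment, a nuclear body marking cancer cells; inconclusive means readout between -30 and a set limit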;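 further: plate controls were DMSO wells for no effect and camptothecin positive control wells for full effect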
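Compounds are pinned in duplicate onto adhered PC3M cells stably expressing GFP-tagged PTB and incubated 16 h at 37 C. Cells are then fixed, nuclei stained with Hoechst, and PNC-positive cells counted.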
* = called active by the depositor; u = inconclusive; x = no result given; [ ] = remark or other dose. Most compounds without a hit are left out; they make up all but 11% or so of the library. Unless noted, the call rests on the fitted dose curve; in most records, active means well fitted inhibition curve with a large enough effect (not every such curve was filed as active); inconclusive means small, poorly fitted or top-dose-only effect, or another doubt; inactive means no such curve, though single readings can be large or run the other way. Unless noted, on the % scale 0 is the no-effect control and ±100 the full control effect.

SMILES	ALDH1A1 block	HPGD inh	PNC assembly inh
C=CCn1c(SCC(=O)N2CCN(c3ccccc3)CC2)nnc1-c1ccco1	-8%	-5%	u
O=C(CCS(=O)(=O)c1ccc(Cl)cc1)NCCc1c[nH]c2ccccc12	28µM*	x	x
N[C@H](Cc1ccccc1)C(=O)O	7%	x	x
O=C1CCCC2=C1C1(O)C(=O)c3ccccc3C1(O)O2 (stereo not drawn)	4µM*	-2%	4
COc1ccc(/C=C(\NC(=O)c2ccccc2)C(=O)NCCC(=O)O)cc1	9%	x	x
O=C(NC1CCCCC1)N(C1=NCCCCC1)c1ccc(Br)cc1	6%	-15%	-24
O=C(COc1ccc(S(=O)(=O)NC2CCCCC2)cc1)NC1CCCC1	-1%	x	x
O=C(NCCCc1ccccc1)C1CC(=O)N(c2ccc3c(c2)OCCO3)C1 (stereo not drawn)	-8%	-2%	u
C=CCc1cc(C(=O)N2CCCCC2)ccc1O	u	4µM*	-81*
O=C(NCc1ccc(OC(F)(F)F)cc1)C1CC(c2c(Cl)cccc2Cl)=NO1 (stereo not drawn)	-7%	-23%	u
C[n+]1cc2c3c(ccc2c2ccc4cc5c(cc4c21)OCO5)OCO3	7%[20.9 µM]	u	x
CCNC(=O)c1c(O)c2ccccc2[nH]c1=O	-1%	-7%	-12
CN1CCN(S(=O)(=O)c2ccc(Br)s2)CC1	-6%	x	-12
Cc1[nH]c2ccccc2c1-c1nc(-c2ccc(Cl)cc2)nnc1-c1ccccc1	15%	x	x
Brc1cccc(CNCc2cccs2)c1	8%	-11%	-89*
CCCCOC(=O)Nc1cccc(C(C)=O)c1	-2%	28µM*	u
CCOc1cccc(OCCCCN2CCOCC2)c1	u	2%	16
COc1ccc(/C=c2/sc3nc(-c4ccccc4)c(-c4ccccc4)n3c2=O)cc1	u	-19%	17
CC1CN(c2ccc(C(=O)c3ccccc3C(=O)O)cc2[N+](=O)[O-])CC(C)O1 (stereo not drawn)	3%	x	x
COCCCNC(=O)CC(NS(=O)(=O)c1ccc(C)cc1)c1ccco1 (stereo not drawn)	0%	-12%	-5
NC1=NC(=O)/C(=C/c2cccs2)S1	-6%	-52%	-14
CC(CCCC(C)(C)O)NC(=O)c1cc(COc2ccc3ncccc3c2)on1 (stereo not drawn)	6%	x	x
O=c1c(-c2ccc(F)cc2)nc2cncnc2n1Cc1ccccc1	-5%	x	x
CCOC(=O)N1CCC(=NNC(=O)c2ccccc2F)CC1	u	-8%	u
O=C(CCCCCn1c(=S)[nH]c2ccc(N3CCOCC3)cc2c1=O)NCc1cccc(Cl)c1	4%	x	x
SMILES	ALDH1A1 block	HPGD inh	PNC assembly inh
COc1ccccc1Cn1nnc2c(=O)[nH]c(C3CCN(C(=O)c4ccc(C)cc4)CC3)nc21	1%	u	9
Cc1ccc2[nH]c(=O)c(CN(CC3CCCO3)S(=O)(=O)c3cccc4nsnc34)cc2c1 (stereo not drawn)	20µM*	-8%	53
Cc1[nH]n(-c2ccccc2)c(=O)c1/C=N\NC(=O)C1COc2ccccc2O1 (stereo not drawn)	-5%	-13%	u
Clc1ccc(-c2nnc3sc(-c4ccc(Br)o4)nn23)cc1	6%	u	u
CC1CC(C)CN(C(=O)c2ccc(CSc3nc4ccncc4[nH]3)cc2)C1 (stereo not drawn)	0%	5.6µM*	39
COc1cc(OC)cc(-c2nc3ccccc3c(=O)n2OC(=O)c2ccccc2C)c1	-2%	-9%	-22
CCOC(=O)c1c(NC(=O)c2ccco2)sc2c1CCCC2	u	u	-25
CCCc1c(OCCCCc2nn[nH]n2)ccc(C(C)=O)c1O	5%	-12%	-9
Cc1ccc(NC(=O)COC(=O)CCC(=O)c2cccs2)c(C)c1	19%	x	x
COc1ccc(C/C(C)=N/NC(=S)Nc2ccc(C)c(C)c2)cc1	24µM*	x	-12
CC1(C)CC(=O)C2=C(C1)OC(N)=C(C#N)C2C1CC=CCC1 (stereo not drawn)	7.9µM*	-25%	317
CN(C)C(=O)CSc1nc2ccccc2c(=O)[nH]1	-11%	-22%	-11
O=C(Nc1ncccn1)c1ccc(C(F)(F)F)cc1	-1%	-13%	16
CCOc1ccc(Cn2c(O)cc(=O)[nH]c2=O)cc1	18µM*	-12%	1
O=C(Cc1ccc(Cl)cc1)OCc1nnc(-c2ccccc2)o1	4%	x	x
Cc1ccc(N/N=C2\CC(=O)c3ccccc32)cc1Cl	25µM*	x	x
O=C(N/N=C/c1c(O)ccc2ccccc12)c1cccc(C(F)(F)F)c1	-14%	u	-93*
COc1ccc(C2c3c(-c4cc(Cl)c(C)cc4O)n[nH]c3C(=O)N2Cc2cccnc2)cc1OC (stereo not drawn)	12%	10%	28
COc1ccc(/C=N/NC(=O)CSc2n[nH]c(=O)[nH]c2=O)cc1	-15%	20µM*	4
O=C(CNc1ccccc1)Nc1ccc(F)cc1	14µM*	-16%	27
CCN(CCCNC(=O)c1c(C)cc(=O)oc1C)c1cccc(C)c1	10µM*	-18%	9
Cc1cc(C(=O)CCl)c(C)n1-c1ccon1	0.63µM*	x	x
COCn1c2ccccc2c2nnc(C(C)=O)nc21	-7%[13.5 µM]	x	x
CCc1c(C)sc(NC(=O)c2cc(-c3ccc(O)cc3)on2)c1C#N	u	u	6
CCOC(=O)C1C(=O)NC(SCC(=O)OC)=C(C#N)C1c1ccccc1OCC (stereo not drawn)	14%	-8%	0
SMILES	ALDH1A1 block	HPGD inh	PNC assembly inh
COC(=O)c1c(NC(=O)c2cccc([N+](=O)[O-])c2)sc(C(N)=O)c1C	7.9µM*	x	x
Cc1sc(NC(=O)CN(CCc2ccccc2)C(=O)C2CC2)c(C(N)=O)c1C	2%	x	x
COC(=O)C(NNc1ccccc1C)(NC(=O)c1ccc(F)cc1)C(F)(F)F (stereo not drawn)	u	-5%	-6
Cc1cc(C)c(-c2c(O)c3cnn(-c4ccccc4)c3[nH]c2=O)c(C)c1	-2%	-9%	u
CC(C)c1c(O)nc(SCCN(C)C)[nH]c1=O	-6%	-5%	-87*
COc1ccc(CNC(=O)COC(=O)C2CC3C=CC2C3)cc1 (stereo not drawn)	11µM*	u	5
COc1ccnc(Oc2ccc(C)cc2C)c1C#N	7%	-5%	u
O=C(NC(=S)Nc1ccc(N2CCCC2)cc1)c1ccccc1[N+](=O)[O-]	u	-11%	-83*
O=C(N/N=C/c1coc2ccccc2c1=O)c1cccc([N+](=O)[O-])c1	28µM*	x	x
CCOC(=O)c1sc(=S)n(CC)c1NC(=O)CC	-11%	-5%	4
Cc1ccc(NC(=O)CN(C)CC(=O)Nc2ccc(N3CCOCC3)cc2)cc1F	9%	x	x
